Sm TGR block: inhibitors of Schistosoma mansoni thioredoxin glutathione reductase; Q962Y6; purified TGR, DTNB reduction, TNB absorbance 405 nm; Potency, µM (highest dose often 114 µM), for inactives: at the highest dose activity change, negative = inhibition, actives largely listed as inhibitors; 360,000 compounds, 3% hits; note: % is set by controls: 0 for no effect and ±100 for the full control effect; nearly all actives have a fitted effect of over 60% in size
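TGR 20 nM + NADPH 100 uM (dispensed conc.), cpd preinc 15 min RT; start with NADPH (500 uM addition) then DTNB (15 mM addition). Kinetic TNB absorbance, 405 nm filter. Four-parameter Hill fit across titration.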
SARS PLpro yeast: SARS-CoV PLP inhibition in yeast; S. cerevisiae expressing SARS-CoV PLpro, growth rescue; Potency, µM (series often up to 32.9 µM), for inactives: at the highest dose activity, positive = growth rescue, actives largely listed as activators; 330,000 compounds, 0.19% hits; AID 485353; calls by dose curve; note: 0% is about no effect; nearly all actives have a fitted effect of over 55% in size
Pf growth 48h: inhibits P. falciparum growth in the first generation, 48 h. P. falciparum luciferase growth in erythrocytes, 48 h. Potency, µM (series often up to 28.7 µM), for inactives: top-dose activity change, negative = inhibition, most hits filed as inhibitors. 310,000 compounds, 5.9% hits; note: % is set by controls: 0 for no effect and ±100 for the full control effect
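Here the parasites carry a stable luciferase gene and grow inside erythrocytes in Albumax-based RPMI medium with compound for one erythrocytic cycle. Activity is scored as loss of luminescent signal.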
Pf growth 96h: inhibits malaria parasite growth, 96 h. P. falciparum luciferase reporter growth, 96 h. Potency, µM (series often up to 28.7 µM), for the others: at the highest dose activity change, negative = inhibition, hits mostly inhibitors. 320,000 compounds, 6.9% hits. AID 504834; note: % is set by controls: 0 for no effect and ±100 for the full control effect
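P. falciparum expressing integrated firefly luciferase, in erythrocytes at 2% hematocrit, 0.05% parasitemia, incubated with compounds 96 h at 37 C, 5% CO2. Growth inhibition read as loss of luminescence; two-generation exposure targets delayed-death apicoplast inhibitors.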
Numbers without * were called inactive. A selection: hits, their analogues and other compounds. The true share with any hit is near 12%. Unless noted, calls come from the whole dose curve; as a rule, active = well fitted curve in the direction sought with a large enough effect; inconclusive = small, poorly fitted or top-dose-only effect, or another doubt; inactive = no such curve, though single readings can be large; an effect the other way counts as inactive or inconclusive. Potency is the fitted concentration of half-maximal effect.

CCOC(=O)C1(C)C=C(Nc2ccc(O)cc2)C(=O)N1c1ccc(O)cc1 (stereo not drawn) was read as Sm TGR block -30%, SARS PLpro yeast 5%, Pf growth 48h 12µM* and Pf growth 96h 10µM*.
`CCc1ccc2[nH]c(=O)c(C(c3nnnn3CC3CCCO3)N3CCCc4ccccc43)cc2c1` (stereo not drawn) gave Sm TGR block 35µM*, SARS PLpro yeast 3%, Pf growth 48h 12µM* and Pf growth 96h inconclusive.
CCOC(=O)c1[nH]c(C)c(C(=O)NCc2ccccc2Cl)c1C was read as Sm TGR block 7%.
CSCCC(NS(=O)(=O)c1ccc2c(c1)oc(=O)n2C)C(=O)Nc1ccc(Cl)cc1 (stereo not drawn) was read as Sm TGR block -12%.
O=C(On1c(-c2ccccc2)nc2ccccc2c1=O)c1ccco1 was read as Sm TGR block 6.3µM*, Pf growth 48h inconclusive and Pf growth 96h -9%.
Cc1cc(OCc2cc(C(=O)N(C)C3CCOC3)no2)cc(C)c1Cl (stereo not drawn) was read as Sm TGR block 0%, SARS PLpro yeast 8%, Pf growth 48h 6% and Pf growth 96h 70%.
For Cc1cccc(N2CCN(S(=O)(=O)c3c(C)nc4scc(C)n4c3=O)CC2)c1C the results were Sm TGR block 8%, SARS PLpro yeast -9%, Pf growth 48h 0% and Pf growth 96h inconclusive.
`Cc1cccc(-c2sc(Nc3ccccc3)n[n+]2-c2ccc(F)cc2)c1` gave Sm TGR block -5%, SARS PLpro yeast -3%, Pf growth 48h 15% and Pf growth 96h inconclusive.
`Cc1ccc(C)c(CN2C(=O)NC3(CCCCCC3)C2=O)c1` gave Sm TGR block 8%, SARS PLpro yeast -9%, Pf growth 48h 11% and Pf growth 96h -19%.
Screening CCN1CCCC1CNCC(O)COc1ccc(C(C)(C)C)cc1C (stereo not drawn) returned Sm TGR block 1%, SARS PLpro yeast -1%, Pf growth 48h 10µM* and Pf growth 96h 12µM*.
For Cc1cc(NC(=O)CSc2nc3ccccc3c(=O)n2Cc2ccc(F)cc2)no1 the results were Sm TGR block -8%, SARS PLpro yeast 2%, Pf growth 48h inconclusive and Pf growth 96h 12µM*.
`COc1cccc(NC(=O)C(=O)N/N=C/c2ccc3c(c2)OCO3)c1` gave Sm TGR block 2%, SARS PLpro yeast -3%, Pf growth 48h 0% and Pf growth 96h 10µM*.
Screening Cc1ccc(Nc2nc(N)nc(CCl)n2)c(C)c1 returned Sm TGR block 32µM*, SARS PLpro yeast 1%, Pf growth 48h inconclusive and Pf growth 96h -13%.
For COCCCNC(=O)c1ccc(CS(=O)(=O)c2ccc(Br)cc2)o1 the results were Sm TGR block 3%, SARS PLpro yeast -1% and Pf growth 96h 19%.
Screening C=CCc1cccc(CNc2nc3ccccc3n2CCC)c1O returned Sm TGR block 3%, SARS PLpro yeast 0% and Pf growth 48h 12µM*.
For Cc1cc(C)cc(NC(=O)c2ccc(NC3=NC4CS(=O)(=O)CC4S3)cc2)c1 (stereo not drawn) the results were Sm TGR block 6%, SARS PLpro yeast 1%, Pf growth 48h -2% and Pf growth 96h -12%.
`CN1/C(=C\C=C2/C(=O)Oc3ccccc3C2=O)C(C)(C)c2ccccc21` gave Sm TGR block 0%, SARS PLpro yeast 8%, Pf growth 48h 12µM* and Pf growth 96h inconclusive.
Screening CCCCC[C@H](O)/C=C/[C@H]1CCC(=O)[C@@H]1CCCCCCC(=O)N1CCCCC1CO (stereo partly drawn) returned Sm TGR block -14%, SARS PLpro yeast -2%, Pf growth 48h 9.3µM* and Pf growth 96h inconclusive.
CN(Cc1cccc(Cl)c1Cl)C(=O)c1ccc(NC(=O)CC#N)cc1 was read as Sm TGR block -7%, SARS PLpro yeast 15%, Pf growth 48h -27% and Pf growth 96h 15µM*.
For CC1=C(C(=O)Nc2cccnc2)C(c2ccncc2)n2nnnc2N1 (stereo not drawn) the results were Sm TGR block 0%, SARS PLpro yeast -3%, Pf growth 48h inconclusive and Pf growth 96h 7%.
Screening COc1ccc(CCC(=O)NC2CCCCC2)cc1 returned Sm TGR block -28%, Pf growth 48h -16% and Pf growth 96h 15µM*.
For Cc1ccc(C(C)(C)C)cc1S(=O)(=O)N1CC(=O)Nc2ccccc21 the results were Sm TGR block 2%, SARS PLpro yeast 0%, Pf growth 48h 0% and Pf growth 96h -9%.
`O=C(OC1CCOC1=O)c1ccc(Cl)c(S(=O)(=O)N2CCOCC2)c1` (stereo not drawn) gave Sm TGR block 7%, SARS PLpro yeast 13%, Pf growth 48h 3% and Pf growth 96h -25%.
For COC(=O)C1CCN(S(=O)(=O)c2ccc(N3CCCCS3(=O)=O)cc2)CC1 the results were Sm TGR block 0%.
Screening CC(=O)Nc1sc(C)c(C)c1CN1CCN(Cc2ccccc2)CC1 returned Sm TGR block inconclusive, SARS PLpro yeast -1%, Pf growth 48h inconclusive and Pf growth 96h 4.1µM*.
Screening Cc1ccc(Nc2nc(-c3cccnc3)nc3ccccc23)cc1 returned Sm TGR block 4%, SARS PLpro yeast 5%, Pf growth 48h 15µM* and Pf growth 96h 5%.
COc1ccc(OC)c(-c2csc(N(Cc3ccco3)C(=O)c3ccco3)n2)c1 was read as Sm TGR block -12%, SARS PLpro yeast 1%, Pf growth 48h inconclusive and Pf growth 96h inconclusive.
CC1(C)CN=C(Nc2ccc(F)c(Cl)c2)S1 was read as Sm TGR block 3%, SARS PLpro yeast -1%, Pf growth 48h inconclusive and Pf growth 96h inconclusive.
Screening O=C(Nc1ccccc1)c1ccc(N2CCN(c3ccccc3)CC2)c(S(=O)(=O)N2CCOCC2)c1 returned Sm TGR block -2%, SARS PLpro yeast -2% and Pf growth 96h 4.1µM*.
`Cc1ccc(S(=O)(=O)NC(CC(C)C)C(=O)Nc2ccncc2)cc1` (stereo not drawn) gave Sm TGR block -6%, SARS PLpro yeast -12%, Pf growth 48h 5.2µM* and Pf growth 96h 5.9µM*.
For COc1cc2c(cc1OC)C(C(=O)Nc1ccccc1N1CCN(C)CC1)C1c3ccccc3CCN1C2=O (stereo not drawn) the results were Sm TGR block -9%, SARS PLpro yeast -2%, Pf growth 48h inconclusive and Pf growth 96h 307%.
O=C(CCN1C(=O)/C(=C\c2ccccc2)SC1=S)NNC(=O)c1cccnc1 was read as Sm TGR block 1%, SARS PLpro yeast 17%, Pf growth 48h 14% and Pf growth 96h -47%.
O=C(Nc1cc(F)ccc1F)c1ccc(CN2CC(=O)N3CCCCC3C2=O)cc1 (stereo not drawn) was read as Sm TGR block 0%.
Cn1c(CCN2CCOCC2)nc2cc(NC(=O)COc3ccccc3)ccc21 was read as Sm TGR block 17%, SARS PLpro yeast 0%, Pf growth 48h -10% and Pf growth 96h 4%.
`COc1ccc(CC(=O)N2CCN(C(=O)c3ccco3)CC2)cc1` gave Sm TGR block -29%, SARS PLpro yeast 8% and Pf growth 48h 0%.
CC1=NN(c2ccccc2)C(=O)/C1=C/c1cn(C)c2ccccc12 was read as Sm TGR block 8%, SARS PLpro yeast 0%, Pf growth 48h inconclusive and Pf growth 96h 7.4µM*.
Screening COC(=O)C1=C(c2ccccc2OCc2ccccc2)C[C@@H]2CC[C@H]1N2C(=O)NCCN1CCOCC1 returned Sm TGR block 3%, SARS PLpro yeast 0%, Pf growth 48h inconclusive and Pf growth 96h 4.7µM*.
